# Tested on: HepG2
# Assay: GSK_TCMDC: Percent inhibition of human HepG2 cell line. Test compounds present at 10uM.
# Format: functional
row,SMILES,Inhibition
1,COc1ccc(C2C(C(=O)Nc3ccc4c(c3)OCO4)c3cc(OC)c(OC)cc3C(=O)N2C)cc1 (stereo not given),12%
2,COc1cc(C)c(C(O)CNC(C)CCc2ccccc2)cc1C.Cl (stereo not given),1%
3,CN(C)c1ccc2nc(N)nc(N)c2c1Cl.Cl,68%
4,Cl.N#Cc1ccc2c(c1)CCN(CCC1CCC(NC(=O)/C=C/c3cccc4ccccc34)CC1)CC2 (stereo not given),16%
5,O=C(Nc1ccccc1)NC1CCN(CCC2(c3ccc(Cl)c(Cl)c3)COCN(C(=O)c3ccccc3)C2)C1 (stereo not given),23%
6,CC(C)c1cc(Oc2c(I)cc(CCCc3ncc[nH]3)cc2I)ccc1O.Cl,28%
7,S=c1nc(-c2ccccc2)n2ccsc2n1,3%
8,O=C(Nc1cccc(CN2CCCN(CC3CCCCC3)CC2)c1)c1ccc(Cl)c(Cl)c1.O=C(O)C(F)(F)F,39%
9,O=C(Nc1ccc(-c2cccc(-c3nc4cc(C(F)(F)F)ccc4[nH]3)c2)cc1)Nc1ccc(Cl)c(Cl)c1,42%
10,Cc1cc(CN2CC[C@H](NC(=O)c3ccc(Cl)c(Cl)c3)C2)ccc1OCCN1CCNCC1.O=C(O)C(F)(F)F,15%
11,COc1ccc2nccc(N3CCC(SCCNCc4ccc5c(n4)NC(=O)CO5)C3)c2n1.Cl (stereo not given),30%
12,CN1CCC(NCc2ccc(-c3cccc(S(=O)(=O)NCCc4ccccn4)c3)cc2)CC1.O=C(O)C(F)(F)F,42%
13,CC(C)OC(=O)c1ccccc1S(N)(=O)=O,0%
14,O=S(=O)(c1ccccc1)C1CC1,0%
15,Cl.N#Cc1ccc2c(c1)CCN(CCC1CCC(NC(=O)c3cc4ccccc4[nH]3)CC1)CC2 (stereo not given),17%
16,CC(C)(CN)c1nc(-c2ccc(Cl)c(O)c2)c(-c2ccnc(N)n2)[nH]1,34%
17,Cc1ccc2[nH]c(C)cc(=NN=CC=Cc3ccccc3)c2c1,0%
18,COc1cc(C(=O)NC2CC(C)(C)N(C)C(C)(C)C2)ccc1-c1nc2cc(Cl)c(Cl)cc2[nH]1,69%
19,O=C(CCC1CCCCC1=O)c1ccccc1 (stereo not given),0%
20,Cc1cc(=NN=Cc2ccccc2Cl)c2ccc(F)cc2[nH]1,6%

row,SMILES,Inhibition
1,Nc1nc(N)c2c(ccc3c2ncn3Cc2ccccc2)n1,71%
2,Br.Oc1ccc(CCNCCCCCCNCCc2ccc(Cl)c(Cl)c2)cc1O,21%
3,CCn1c(Sc2ccc([N+](=O)[O-])c(C#N)c2)nnc1-c1ccc(Cl)cc1,2%
4,COc1cc(Br)c(S(=O)(=O)n2cc(CN3CCC(N)CC3)c3cc(Cl)ccc32)cc1OC.O=C(O)C(F)(F)F,27%
5,O=C(O)C(F)(F)F.O=S(=O)(NCCN1CCCC1)c1ccc(-c2ccc(CNC3Cc4ccccc4C3)cc2)cc1F,33%
6,COc1cccc(NC(=O)NC2CCN(c3ccnc(Nc4ccc(F)cc4)n3)C2)c1 (stereo not given),9%
7,COC(=O)c1ccc(-c2ccc(-c3cccnc3)cc2C)cc1,81%
8,COc1ccccc1-c1csc(C(=O)NCC2CCN(Cc3ccc(C(C)C)cc3)C2)c1.O=C(O)C(F)(F)F (stereo not given),24%
9,FC(F)(F)c1ccc2[nH]c(-c3ccc(-c4ccc(CN5CCN(c6cnccn6)CC5)cc4)cc3)nc2c1.O=C(O)C(F)(F)F,21%
10,CN(Cc1cc(C(F)(F)F)cc(C(F)(F)F)c1)C(=O)C(Cc1ccc(F)cc1)C1CCCNC1 (stereo not given),10%
11,COc1ccc(C(=O)N2CCC3(CC2)C(=O)N(CC(=O)NCC2CCCCC2)CN3c2ccccc2)c(OC)c1,6%
12,O=C(NC1CCN(Cc2ccccc2)CC1)c1ccc(-c2nc3cc4ccccc4cc3[nH]2)s1,13%
13,CCn1c(-c2nonc2N)nc2c(-c3ccccc3)ncc(OCCCNCCCN3CCOCC3)c21.O=C(O)C(F)(F)F,28%
14,CCN(CC)CCN(Cc1ccc(-c2ccc(C(F)(F)F)cc2)cc1)C(=O)Cn1c(CCc2cc(F)c(F)cc2F)nc(=O)c2ccccc21.O=C(O)C(O)C(O)C(=O)O,39%
15,CC(C)COc1ccc(Cl)cc1Cc1nc(-c2nc3cccc(CN4CCN(C)CC4)c3[nH]2)cs1,15%
16,Cn1ccc(C(=O)Nc2ccc3c(c2)CN(Cc2ccc(N4CCCC4)o2)CCC3)n1.O=CO,19%
17,O=C(c1cccc(-c2ccc(-c3nc4cc(F)ccc4[nH]3)s2)c1)N1CCCCC1CN1CCC(O)C1 (stereo not given),23%
18,N=C1NC(=O)C(=Cc2cn(-c3ccccc3)nc2-c2cccc(S(=O)(=O)N3CCCC3)c2)S1,0%
19,CC(C)CCN1CCC(Oc2ccc(NC(=O)c3ccccc3)cc2Cl)CC1.O=C(O)C(F)(F)F,17%
20,Cc1cccc2nc(-c3ccc(-c4cccc(CNCCCN5CCCC5=O)c4)s3)[nH]c12.O=C(O)C(F)(F)F,14%

# From ChEMBL document CHEMBL1157539, “Thousands of chemical starting points for antimalarial lead identification” (Nature, 2010)
